Laboratory results from PubChem BioAssay (NCATS).
Records with an inconclusive call do not appear. Calls of active or inactive are those of the source. Unless noted, calls come from the whole dose curve; as a rule, active = well fitted curve in either direction with a large enough effect (not every such curve was filed as active); inconclusive = small, poorly fitted or top-dose-only effect, or another doubt; inactive = flat fitted curve, though single readings scatter.

Tests used:
[1] = AP1 Signaling Pathway (AID 357); settings: ME-180 AP-1-bla reporter, EGF-induced, beta-lactamase ratio, 5 h; at 17.2 µM (top of the series) unless noted;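 note: ME-180 reporter cells stimulated with EGF at its EC50 level; % is set by controls: 0 for no effect and ±100 for the full control effect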
Method in brief: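 A ratiometric CCF4 readout (405 nm excitation; 460 and 530 nm emission) quantified AP-1-driven beta-lactamase in ME-180 cells after 5 h with compound and EC50 EGF; AC50 values were derived for activators and inhibitors.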

[2] = molecular target: Glucocorticoid receptor (Homo sapiens) (UniProt P04150); assay: GR-GFP Redistribution (AID 450;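 active = compounds whose dose series gives a full or clear partial fitted curve of increased nuclear translocation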; note: potency is the fitted concentration of half-maximal effect)
[3] = Stat Signaling Pathway (AID 446); settings: ME-180 SIE beta-lactamase reporter, IL-6 stimulated, 5 h; at 17.2 µM (top of the series) unless noted;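 note: ME-180 cervical cancer cells given 40 pM IL-6 alongside compound; SIE-controlled beta-lactamase reporter measured as 460/530 nm FRET emission ratio; % is set by controls: 0 for no effect and ±100 for the full control effect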
Method in brief: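 FRET read-out (405 nm excitation, 460/530 nm emission) of a beta-lactamase reporter under a STAT-inducible element in ME-180 cervical carcinoma cells. Cells with compound receive 40 pM IL-6 for 5 h. Values are normalised to AC90 stimulation and AC90 JAK-inhibitor controls.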

[4] = qHTS Assay for Identification of Small Molecule Agonists for Hypoxia Response Element Signaling Pathway (AID 914; active = well fitted activation curve with a large enough effect in the signal ratio, with a control signal flat, not every such curve was filed as active; the % refers to the signal ratio; note: potency is the fitted concentration of half-maximal effect; for activation: % of control where 0% means no effect); settings: ME-180 (cervical carcinoma) HRE-bla reporter, beta-lactamase ratio, CoCl2, 17 h; activation: active compounds read high
Method in brief: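 Compounds in a titration series were added to ME-180 reporter cells alongside an EC50 level of CoCl2. After 17 hours, beta-lactamase activity was read as the 460nm/530nm emission ratio of CCF4, giving AC50 values.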

[5] = molecular target: Cytochrome P450 1A2 (Homo sapiens) (UniProt P05177); assay: p450-cyp1a2 (AID 410; calls by dose curve; note: potency is the fitted concentration of half-maximal effect;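 for activity change, negative = inhibition: -100% = full effect of reference inhibitor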)
Method in brief: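 Luminescent demethylation readout: Luciferin-ME (100uM, equal to Km) turned over by 20nM CYP1A2 for 60 min at room temperature after NADPH regeneration addition, following 10 min compound preincubation. Normalization used 57 uM furafylline as full inhibition.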

[6] = NFAT Signaling Pathway (AID 444); settings: Jurkat NFAT-bla M1, carbachol, beta-lactamase ratio, 5 h; at 17.2 µM (top of the series) unless noted;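 note: carbachol stimulus at about its EC50 of 1 µM final; % is set by controls: 0 for no effect and ±100 for the full control effect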
Method in brief: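 Read-out: CCF4 FRET ratio (460 nm/530 nm) after 1 h RT dye loading, used for %activity and AC50 from titration series. Cells: Jurkat NFAT-β-lactamase/M1 line, treated with compound plus 1 uM carbachol for 5 h, 37 °C.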

[7] = molecular target: Glucocorticoid receptor (Homo sapiens) (UniProt P04150); assay: GR-EFC Redistribution (AID 451; calls by dose curve; note: potency is the fitted concentration of half-maximal effect); settings: CHO-K1 GR-EFC translocation, beta-gal luminescence, 2 h
Method in brief: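 Translocation of GR-ED fusion to nuclear EA restores b-gal, read by luminescence after 1 h room-temperature detection. Engineered CHO-K1 biosensor cells, 1,000/well, exposed 2 h at 37 C to titrations up to 46 uM final.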

[8] = molecular target: 3',5'-cyclic-AMP phosphodiesterase 4B (Homo sapiens) (UniProt Q07343); assay: qHTS Assay for Inhibitors of PDE-IV (AID 607; active = well fitted activation curve with a large enough effect in the main read-out, with a control signal flat, not every such curve was filed as active; note: % of control where 0% means no effect)
Method in brief: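 Cell-based read-out of cAMP via a modified cyclic nucleotide-gated channel and membrane potential dye (535/590 nm) in HEK293 cells expressing PDE4 endogenously. Compounds tested up to 22.9 uM final; 100 uM RO 20-1724 reference.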

[9] = molecular target: Guanine nucleotide-binding protein G(i) subunit alpha-1 (Homo sapiens) (UniProt P63096); assay: qHTS Assay for Inhibitors of RGS12 GoLoco Motif Activity (Green Fluorophore) (AID 879; active = well fitted curve in the direction sought with a large enough effect; an effect the other way counts as inactive or inconclusive;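 note: 0% = labeled peptide with Gαi1 and full inhibition = labeled peptide alone without protein; negative values mean loss of peptide binding seen as reduced polarization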)
Method in brief: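 A drop in FITC polarization marked displacement of the FITC-tagged RGS12 GoLoco peptide (10 nM) from Gαi1 (50 nM). Compounds were incubated 10 min at room temperature in Tris pH 7.5 buffer containing 150 mM NaCl, 0.1 mM GDP and 0.05% NP40; unlabeled peptide titration served as control.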

[10] = molecular target: Cytochrome P450 3A4 (Homo sapiens) (UniProt P08684); assay: qHTS Assay for Activators of Cytochrome P450 3A4 (AID 885; active = well fitted curve in the direction sought with a large enough effect; an effect the other way counts as inactive or inconclusive; note: nearly all actives have a fitted effect of over 65% in size)
Method in brief: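 Luminescent readout of luciferin formed from 25 uM Luciferin-PPXE (KM level) by 20 nM CYP3A4 in 200 mM KPO4, with 60 min NADPH-driven reaction at room temperature after 10 min compound exposure. Ketoconazole (57 uM) defined 100% inhibition.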

[11] = qHTS Assay for Identification of Small Molecule Agonists for Thrombopoietin (TPO) Signaling Pathway (AID 917; active = well fitted curve in the direction sought with a large enough effect; an effect the other way counts as inactive or inconclusive; note: % is set by controls: 0 for no effect and ±100 for the full control effect)
Method in brief: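 Cell-based luciferase reporter screen. Mouse Ba/F3 line stably expressing human TPO receptor; IL-3 removed overnight before plating. Co-treatment with compound and EC50 TPO (26 pM), 24 hrs at 37 C, then luminescence.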

[12] = molecular target: Muscarinic acetylcholine receptor M1 (Rattus norvegicus) (UniProt P08482); assay: qHTS Assay for Antagonists of Acetylcholine Muscarinic M1 Receptor: Measurement of IP-One Response (AID 944; active = well fitted curve in the direction sought with a large enough effect; an effect the other way counts as inactive or inconclusive; note: nearly all actives have a fitted effect of over 75% in size)
Method in brief: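 IP1 accumulation measured via TR-FRET between d2-IP1 and Eu-cryptate anti-IP1 antibody after carbachol (200 nM, EC80) stimulation for 30 min; rat M1-transfected CHO cells received compound 10 min before agonist.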

[13] = molecular target: Pyruvate kinase (Leishmania mexicana) (UniProt Q27686); assay: qHTS Validation Assay for Inhibitors of Leishmania Mexicana Pyruvate Kinase (AID 945; active = well fitted curve in the direction sought with a large enough effect; an effect the other way counts as inactive or inconclusive;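 note: 0% = DMSO only neutral control wells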)
Method in brief: (§1)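 Pyruvate kinase activity of E451W LmPYK (0.2 nM) was followed as ATP output after 1 h at room temperature with 0.5 mM PEP and 0.1 mM ADP, detected by PKLight luminescence.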

[14] = molecular target: Pyruvate kinase PKM (Homo sapiens) (UniProt P14618); assay: qHTS Assay for Inhibitors of Human Muscle Pyruvate Kinase (AID 958; active = well fitted curve in the direction sought with a large enough effect; an effect the other way counts as inactive or inconclusive)
Method in brief: (§2)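 ATP production by PKM2 detected via luciferase luminescence after 1 h room-temperature reaction (0.1 nM enzyme, PEP at Km 0.5 mM, ADP 0.1 mM, pH 7.2 imidazole buffer). Inhibition scaled to no-enzyme control; activation referenced to 0.3 nM enzyme wells.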

[15] = molecular target: Alpha-galactosidase A (Homo sapiens) (UniProt P06280); assay: Counterscreen for Glucocerebrosidase Inhibitors: qHTS Assay for Human alpha-Galactosidase at pH 4.5 (AID 992; active = well fitted curve in the direction sought with a large enough effect; an effect the other way counts as inactive or inconclusive; note: 0% is about no effect)
Method in brief: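 Fluorogenic 1536-well qHTS at pH 4.5 (citrate, Tween-20): 2 nM enzyme, 80 uM 4-MU-alpha-galactoside, 20 min room temperature, NaOH/glycine stop. Titration 0.7 nM to 77 uM, data normalized to no-enzyme and full-activity controls, Hill-fitted AC50.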

[16] = molecular target: alpha-glucosidase (Oryza sativa, rice) (UniProt Q653V4); assay: Counterscreen for Glucocerebrosidase Inhibitors: qHTS Assay for Rice alpha-Glucosidase at pH 5.0 (AID 997; active = well fitted curve in the direction sought with a large enough effect; an effect the other way counts as inactive or inconclusive;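 note: 0% = full activity with enzyme and -100% = basal without enzyme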)
Method in brief: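 Endpoint fluorogenic assay at pH 5.0: compounds (0.7 nM to 77 uM) titrated against 4 nM rice enzyme and 400 uM 4-MU-alpha-glucoside for 20 min at room temperature; NaOH/glycine stop, read ex 365/em 440 nm, Hill-fitted AC50.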

[17] = molecular target: Pyruvate kinase PKM (Homo sapiens) (UniProt P14618); assay: qHTS Assay for Activators of Human Muscle Pyruvate Kinase (AID 954; active = well fitted curve in the direction sought with a large enough effect, not every such curve was filed as active;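 note: 0% = uninhibited enzyme and -100% = no enzyme or full thiadiazolimine inhibition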)
Method in brief: as §2

[18] = molecular target: Pyruvate kinase (Leishmania mexicana) (UniProt Q27686); assay: qHTS Validation Assay for Activators of Leishmania Mexicana Pyruvate Kinase (AID 959; active = well fitted curve in the direction sought with a large enough effect; an effect the other way counts as inactive or inconclusive)
Method in brief: as §1

Chain of Glucocorticoid receptor (Homo sapiens) (P04150 whole entry, looked up, the tested form may be a part): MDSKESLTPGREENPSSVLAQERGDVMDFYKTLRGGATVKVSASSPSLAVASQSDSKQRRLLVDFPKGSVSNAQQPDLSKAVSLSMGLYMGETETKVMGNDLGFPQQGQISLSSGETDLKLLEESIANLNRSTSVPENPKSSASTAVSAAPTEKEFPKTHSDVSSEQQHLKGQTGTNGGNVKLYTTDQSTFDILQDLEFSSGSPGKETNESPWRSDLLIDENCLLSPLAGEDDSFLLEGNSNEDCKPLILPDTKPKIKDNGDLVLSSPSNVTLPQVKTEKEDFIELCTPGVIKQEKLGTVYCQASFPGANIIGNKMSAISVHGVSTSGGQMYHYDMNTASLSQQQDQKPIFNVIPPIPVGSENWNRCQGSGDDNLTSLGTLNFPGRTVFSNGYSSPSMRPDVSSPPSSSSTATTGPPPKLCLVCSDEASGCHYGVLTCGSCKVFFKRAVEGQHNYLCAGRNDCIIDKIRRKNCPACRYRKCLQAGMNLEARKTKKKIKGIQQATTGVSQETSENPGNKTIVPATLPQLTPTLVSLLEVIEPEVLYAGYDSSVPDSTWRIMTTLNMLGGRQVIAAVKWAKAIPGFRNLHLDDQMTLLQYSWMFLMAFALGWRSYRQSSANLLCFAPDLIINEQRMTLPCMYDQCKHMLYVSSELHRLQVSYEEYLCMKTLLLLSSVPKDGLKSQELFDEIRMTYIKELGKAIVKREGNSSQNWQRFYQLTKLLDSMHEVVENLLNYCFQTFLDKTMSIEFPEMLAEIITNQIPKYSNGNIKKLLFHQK
Chain of Pyruvate kinase PKM (Homo sapiens) (P14618 whole entry, looked up): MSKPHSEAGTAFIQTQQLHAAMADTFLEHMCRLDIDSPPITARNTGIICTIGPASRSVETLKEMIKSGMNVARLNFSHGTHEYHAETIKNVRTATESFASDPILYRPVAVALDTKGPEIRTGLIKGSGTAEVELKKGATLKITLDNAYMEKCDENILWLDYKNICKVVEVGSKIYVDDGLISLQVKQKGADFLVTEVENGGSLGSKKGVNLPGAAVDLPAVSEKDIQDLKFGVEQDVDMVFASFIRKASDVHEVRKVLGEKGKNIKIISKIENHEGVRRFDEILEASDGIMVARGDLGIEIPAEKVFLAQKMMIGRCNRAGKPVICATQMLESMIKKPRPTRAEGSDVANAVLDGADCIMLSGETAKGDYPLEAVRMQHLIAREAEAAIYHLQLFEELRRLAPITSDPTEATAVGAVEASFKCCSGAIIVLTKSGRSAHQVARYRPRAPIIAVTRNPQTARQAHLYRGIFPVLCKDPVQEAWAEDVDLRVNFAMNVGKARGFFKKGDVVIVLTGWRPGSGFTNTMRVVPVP
Chain of Pyruvate kinase (Leishmania mexicana) (Q27686 2-499 E452W): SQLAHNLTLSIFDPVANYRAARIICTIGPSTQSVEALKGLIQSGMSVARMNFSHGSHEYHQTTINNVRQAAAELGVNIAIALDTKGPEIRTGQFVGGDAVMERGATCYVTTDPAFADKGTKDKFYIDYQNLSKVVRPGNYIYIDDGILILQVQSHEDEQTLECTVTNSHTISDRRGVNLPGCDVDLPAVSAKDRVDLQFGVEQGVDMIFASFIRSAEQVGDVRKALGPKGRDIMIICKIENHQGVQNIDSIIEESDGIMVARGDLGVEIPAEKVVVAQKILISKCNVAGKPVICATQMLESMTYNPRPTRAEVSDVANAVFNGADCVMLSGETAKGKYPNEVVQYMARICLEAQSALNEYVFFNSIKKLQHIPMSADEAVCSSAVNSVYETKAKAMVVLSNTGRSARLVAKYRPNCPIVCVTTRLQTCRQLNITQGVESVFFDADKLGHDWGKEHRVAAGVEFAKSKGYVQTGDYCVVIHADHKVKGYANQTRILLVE
Chain of Cytochrome P450 1A2 (Homo sapiens) (P05177 whole entry, looked up): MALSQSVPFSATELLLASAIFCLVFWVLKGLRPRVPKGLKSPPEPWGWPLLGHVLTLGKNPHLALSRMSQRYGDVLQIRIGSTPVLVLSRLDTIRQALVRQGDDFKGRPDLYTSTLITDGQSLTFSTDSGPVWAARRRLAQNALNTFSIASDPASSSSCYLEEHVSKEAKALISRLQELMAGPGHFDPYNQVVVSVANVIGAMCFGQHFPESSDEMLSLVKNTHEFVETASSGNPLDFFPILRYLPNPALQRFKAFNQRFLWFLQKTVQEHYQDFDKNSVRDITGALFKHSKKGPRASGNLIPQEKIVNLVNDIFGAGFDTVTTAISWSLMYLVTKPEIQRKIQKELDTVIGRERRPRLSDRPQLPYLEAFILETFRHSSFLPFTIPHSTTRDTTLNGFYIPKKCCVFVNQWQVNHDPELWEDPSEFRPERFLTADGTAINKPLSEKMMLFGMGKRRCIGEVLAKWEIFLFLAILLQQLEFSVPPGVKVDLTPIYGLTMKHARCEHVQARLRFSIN
Chain of Guanine nucleotide-binding protein G(i) subunit alpha-1 (Homo sapiens) (P63096 whole entry, looked up): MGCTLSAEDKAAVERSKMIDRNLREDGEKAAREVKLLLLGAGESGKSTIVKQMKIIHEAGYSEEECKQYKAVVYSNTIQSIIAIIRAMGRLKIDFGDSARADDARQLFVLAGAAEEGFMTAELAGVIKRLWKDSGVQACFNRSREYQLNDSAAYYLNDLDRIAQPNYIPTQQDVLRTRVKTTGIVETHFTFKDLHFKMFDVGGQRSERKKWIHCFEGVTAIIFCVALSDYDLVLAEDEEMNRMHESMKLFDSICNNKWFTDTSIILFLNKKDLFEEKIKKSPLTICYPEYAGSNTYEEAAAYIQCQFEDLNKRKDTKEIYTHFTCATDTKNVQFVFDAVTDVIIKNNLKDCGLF
Chain of 3',5'-cyclic-AMP phosphodiesterase 4B (Homo sapiens) (Q07343 whole entry, looked up): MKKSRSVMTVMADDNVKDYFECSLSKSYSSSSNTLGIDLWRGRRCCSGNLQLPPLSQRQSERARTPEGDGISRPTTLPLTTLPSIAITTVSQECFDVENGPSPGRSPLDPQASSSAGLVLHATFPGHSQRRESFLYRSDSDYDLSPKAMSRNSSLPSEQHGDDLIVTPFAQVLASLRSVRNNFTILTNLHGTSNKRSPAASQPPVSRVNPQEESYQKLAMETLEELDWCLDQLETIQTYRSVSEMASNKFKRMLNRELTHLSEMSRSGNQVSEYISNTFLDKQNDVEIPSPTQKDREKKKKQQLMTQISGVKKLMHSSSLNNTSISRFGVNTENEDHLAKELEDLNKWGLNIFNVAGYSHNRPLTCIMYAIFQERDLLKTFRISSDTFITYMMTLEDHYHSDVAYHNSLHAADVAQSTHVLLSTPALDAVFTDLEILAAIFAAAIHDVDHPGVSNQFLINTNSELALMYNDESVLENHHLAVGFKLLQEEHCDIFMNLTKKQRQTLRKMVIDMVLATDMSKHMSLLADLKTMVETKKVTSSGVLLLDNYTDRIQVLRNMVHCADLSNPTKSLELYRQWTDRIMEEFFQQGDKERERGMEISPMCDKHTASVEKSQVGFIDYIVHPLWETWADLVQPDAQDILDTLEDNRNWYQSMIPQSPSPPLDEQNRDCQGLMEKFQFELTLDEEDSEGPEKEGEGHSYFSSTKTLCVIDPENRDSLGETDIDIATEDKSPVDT
Chain of Cytochrome P450 3A4 (Homo sapiens) (P08684 whole entry, looked up): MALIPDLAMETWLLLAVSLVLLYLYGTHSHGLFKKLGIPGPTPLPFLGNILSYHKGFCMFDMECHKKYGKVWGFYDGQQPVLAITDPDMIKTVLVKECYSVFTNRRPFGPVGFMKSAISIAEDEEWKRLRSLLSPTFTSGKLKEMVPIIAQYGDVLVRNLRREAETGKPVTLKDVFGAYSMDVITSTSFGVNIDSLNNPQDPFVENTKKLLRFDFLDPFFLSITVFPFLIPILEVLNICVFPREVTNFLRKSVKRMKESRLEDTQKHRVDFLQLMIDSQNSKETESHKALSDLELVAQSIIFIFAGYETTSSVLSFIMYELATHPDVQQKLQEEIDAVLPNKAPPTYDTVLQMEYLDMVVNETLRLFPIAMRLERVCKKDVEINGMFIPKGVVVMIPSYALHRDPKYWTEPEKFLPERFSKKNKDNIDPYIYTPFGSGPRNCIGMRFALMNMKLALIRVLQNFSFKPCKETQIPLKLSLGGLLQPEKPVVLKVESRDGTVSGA
Chain of Alpha-galactosidase A (Homo sapiens) (P06280 whole entry, looked up): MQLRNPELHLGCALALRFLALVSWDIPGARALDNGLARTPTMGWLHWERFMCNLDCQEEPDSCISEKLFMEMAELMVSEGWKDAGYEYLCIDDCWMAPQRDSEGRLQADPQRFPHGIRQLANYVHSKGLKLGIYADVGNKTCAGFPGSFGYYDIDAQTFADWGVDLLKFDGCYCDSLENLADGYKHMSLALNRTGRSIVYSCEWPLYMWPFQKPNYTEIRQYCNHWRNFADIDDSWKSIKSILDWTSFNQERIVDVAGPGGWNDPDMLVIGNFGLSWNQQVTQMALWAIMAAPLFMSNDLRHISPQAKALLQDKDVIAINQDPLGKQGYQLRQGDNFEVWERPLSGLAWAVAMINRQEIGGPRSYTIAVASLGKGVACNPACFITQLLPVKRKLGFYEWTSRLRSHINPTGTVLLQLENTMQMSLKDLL
Chain of Muscarinic acetylcholine receptor M1 (Rattus norvegicus) (P08482 whole entry, looked up): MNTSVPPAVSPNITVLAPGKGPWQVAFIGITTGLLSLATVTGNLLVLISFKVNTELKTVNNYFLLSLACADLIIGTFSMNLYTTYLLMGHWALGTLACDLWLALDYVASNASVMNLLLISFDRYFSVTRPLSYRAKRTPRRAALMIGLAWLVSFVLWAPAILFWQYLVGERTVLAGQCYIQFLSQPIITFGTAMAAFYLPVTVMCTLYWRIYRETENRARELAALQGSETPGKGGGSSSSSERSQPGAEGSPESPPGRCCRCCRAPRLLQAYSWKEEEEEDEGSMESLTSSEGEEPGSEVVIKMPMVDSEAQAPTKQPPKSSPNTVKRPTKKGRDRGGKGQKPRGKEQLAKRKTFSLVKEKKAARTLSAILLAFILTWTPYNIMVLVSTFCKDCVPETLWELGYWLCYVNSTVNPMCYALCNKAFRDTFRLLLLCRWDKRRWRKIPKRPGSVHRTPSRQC

N#Cc1c(N)n(CCOC(=O)c2ccc(Cl)cc2)c2nc3ccccc3nc12
inactive: activity change, negative = inhibition [1] 19.1% | Potency [2] > 20.6 µM

Clc1ccccc1CSc1nnc(-c2ccco2)c(-c2ccco2)n1
inactive: activity change, negative = inhibition [1] 10.8% | Potency [2] > 20.6 µM

N#CC1=C(SCC(=O)c2ccc(Br)cc2)NC2=C(C(=O)CCC2)C1c1ccco1 (centres undefined)
active: activity change, negative = inhibition [1] -81.5%
inactive: Potency [2] > 20.6 µM

CN1CCc2nc(SCC(=O)Nc3ccc(Cl)cc3)c(C#N)cc2C1
inactive: activity change, negative = inhibition [1] 5.33% | Potency [2] > 20.6 µM

CSc1nc2sc3c(c2c2nnnn12)CCCC3
inactive: activity change, negative = inhibition [1] 19.7% | Potency [2] > 20.6 µM

CCOC(=O)CSc1nnc2n(Cc3ccccc3)c(=O)c3c4c(sc3n12)CCC4
inactive: activity change, negative = inhibition [1] -11.8% | Potency [2] > 20.6 µM

CCN1CCN(c2nc3c(C)cccn3c(=O)c2/C=C(\C#N)S(=O)(=O)c2ccc(C)cc2)CC1
inactive: activity change, negative = inhibition [1] 6.19% | Potency [2] > 20.6 µM

CCCCn1cnc2c(c1=O)c1nc3ccccc3nc1n2Cc1ccc2c(c1)OCO2
active: Potency [4] 12.6 µM
inactive: activity change, negative = inhibition [1] 29.8% | activity, negative = inhibition [3] 10.3% | Potency [2] > 20.6 µM

CCC1(C)Cc2c(sc3c2c(=O)n(C)c2nnc(SCc4ccc5c(c4)OCO5)n32)CO1 (centres undefined)
inactive: activity change, negative = inhibition [1] 11.8% | activity, negative = inhibition [3] -3.34% | Potency [2] > 20.6 µM | activation [4] -18.9%

COCc1cc(=O)[nH]c(Nc2nc3ccc(C)cc3o2)n1
inactive: activity change, negative = inhibition [1] -0.718% | Potency [2] > 20.6 µM

CCCc1cc(-c2nc(N)ncc2-c2ccc3c(c2)OCCCO3)c(O)cc1OC
inactive: activity change, negative = inhibition [1] -29.1% | Potency [2] > 20.6 µM

CNC(=O)[C@@H]1O[C@@H](n2cnc3c(NCc4cccc(I)c4)ncnc32)[C@H](O)[C@@H]1O
inactive: Potency [5] | activity change, negative = inhibition [6] 9.56% [at 38 µM] | activity, negative = inhibition [3] -11.2% [at 38 µM] | Potency [2] > 46 µM | Potency [7] > 46 µM | Potency [8] | outcome [9] | Potency [10] | Potency [11] | Potency [12] | Potency [13] | Potency [14] | outcome [15] | outcome [16]

O=C(/C=C\c1ccc(O)c(O)c1)OCCc1ccccc1
inactive: activity change, negative = inhibition [6] -12.2% [at 38 µM] | activity, negative = inhibition [3] -10.7% [at 38 µM] | Potency [2] > 46 µM | Potency [7] > 46 µM | Potency [8] | outcome [9] | Potency [10] | outcome [17] | Potency [18] | outcome [15] | outcome [16]
active: Potency [5] 1 µM

Cc1ccnc(N2CCN(c3cc(C)c(C#N)c4nc5ccccc5n34)CC2)c1
inactive: activity change, negative = inhibition [1] 22.1% | Potency [2] > 20.6 µM
